In the library only some 3.6% were active in any assay of this set; here they are far more common.
NadD inh – inhibitors of Staphylococcus aureus NadD | purified NadD enzyme, colorimetric absorbance read-out | inhibition, % at 20 µM | 360,000 tested, 0.78% active; in the data active means inhibition above about 26%
CRFBP-R2 block – antagonists of CRF-binding protein/CRF-R2 receptor complex. inhibition, % at 11.8 µM. AID 588475. 350,000 tested, 0.59% active. HEK293 CRF-R2/CRF-BP, CRF-induced calcium fluorescence;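 active means inhibition of the ligand-induced calcium signal above about 50% at the single tested concentration, limit read from the data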
FAS-TE inh – FAS thioesterase (human) inhibition; 360,000 tested, 0.67% active; recombinant FAS-TE, OMFH fluorogenic substrate, fluorescence endpoint; AID 602261; P49327; inhibition, % at 15 µM;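 active means compounds whose normalised, plate-corrected inhibition of enzyme fluorescence in the single-dose primary screen is 50% or more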;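 further: 0% = DMSO with enzyme and 100% = substrate without enzyme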
Myeloid diff MLP – promotes myeloid progenitor differentiation | ER-HoxA9 myeloid progenitors, lysozyme-GFP differentiation, flow cytometry | calls only at 10 µM | 360,000 tested, 1% active;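 active means normalized GFP-positive differentiation at or above the plate's own cutoff, the solvent-only control mean plus 3 SD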;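 further: cells exposed to compound for four days before flow analysis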
NRP1-CendR mod – modulators of CendR peptide binding to human neuropilin-1 | O14786 | FAM-RPARPAR peptide binding to NRP-1, fluorescence polarization | inhibition, % at 25 µM | 360,000 tested, 0.85% active | AID 602438;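 active means inhibition or corrected inhibition above about 18%, plus a signal ratio from 0.5 to 1.5, limit read from the data, passing the limit was not always enough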
* hit, by the source's call; i = inactive; ? = inconclusive; . = no result shown; + = active, no number.

SMILES	NadD inh	CRFBP-R2 block	FAS-TE inh	Myeloid diff MLP	NRP1-CendR mod
CCn1c(=O)c(C(=O)NNC(=O)c2ccccc2F)c(O)c2ccccc21	7	27	-6	?	-3
O=C(NCCCc1ccccn1)C1CCC(=O)N(Cc2cccc(F)c2)C1 (stereo not drawn)	1	-4	-10	i	8
COc1ccc(NC(=O)c2ccc(C)o2)c([N+](=O)[O-])c1	-6	1	-7	i	-6
CCC(C)CN1C(=O)CN(S(C)(=O)=O)CC1(C)C(=O)NCc1ccccc1 (stereo not drawn)	.	.	.	i	10
O=C1NC(=Nc2ccccc2)S/C1=C\c1cccn1-c1ccccc1	38*	-15	8	?	-4
Cc1cccc(C(=O)OC(C)C(=O)Nc2ccc(S(=O)(=O)N3CCCC3)cc2)c1O (stereo not drawn)	-3	13	22	i	9
CCCC1CC(C#N)N(N(C)C)C1=C(C#N)C#N (stereo not drawn)	-1	52*	-6	i	5
CCOc1ccc(C(=O)CCC(=O)N2CCN(c3ccc(O)cc3)CC2)cc1	-5	-11	-4	+	-2
CC/C(C)=N/NC(=O)c1[nH]c2ccc(C)cc2c1-c1ccccc1	11	-13	7	+	-1
O=C(N/C(=C/c1cccc([N+](=O)[O-])c1)C(=O)N1CCCCC1)c1cccs1	0	-7	11	i	10
COC(=O)c1ccc(CNC(=O)COC(=O)CCN2C(=O)C3CC=CCC3C2=O)cc1 (stereo not drawn)	-5	-8	-8	i	-8
O=C(CSc1nc(-c2ccccc2Cl)ns1)c1ccc(Cl)cc1	-4	6	24	i	5
O=C(O)c1cnn(-c2nc(-c3cccc(F)c3)cs2)c1C(F)(F)F	-6	8	1	i	6
CC1(C)c2ccccc2C(=O)c2ccccc21	-1	4	19	?	34*
Cc1ccc(S(=O)(=O)N2[C@@H](c3ccc(Cl)cc3)C(C(=O)O)=C[C@H]2CC2CCCC2)cc1	6	13	17	+	-18
CCCCN(C(=O)c1ccc(-c2ccc(Cl)cc2)o1)c1c(N)n(CCC)c(=O)[nH]c1=O	8	1	-5	i	-4
COc1ccc2c(n1)Sc1nc3ccccc3nc1N2	4	-189	-26	+	143
CC(C)CN1CCC(=O)N([C@H](CSc2ccc(Br)cc2)Cc2ccccc2)CC1	-3	-9	22	i	24*
NC(=S)NN=CCn1cc([N+](=O)[O-])c(=O)[nH]c1=O	-1	2	-8	i	2
CC(C)OCCCn1c(=NC(=O)c2ccncc2)c(C#N)cc2c(=O)n3ccccc3nc21	4	2	-6	i	-5
CCOC(=O)c1cc(-c2ccc(/C=C3/C(=O)N(c4ccc(C(=O)O)cc4)N=C3C)o2)ccc1Cl	5	13	-2	+	-75
Nc1ccc(S(=O)(=O)Nc2ccc(Cl)nn2)cc1	-6	54*	-6	i	-3
O=C(CCN=C1NS(=O)(=O)c2ccccc21)Nc1ccc(Cl)cc1F	0	-9	-1	i	-6
NNC(=O)c1csc(-c2ccc(C(F)(F)F)cc2Cl)n1	4	-14	1	+	13
CN1C(=O)NC(c2ccccc2)C2=C1CN(CCc1ccccc1)C2=O (stereo not drawn)	5	125*	-9	i	-10
SMILES	NadD inh	CRFBP-R2 block	FAS-TE inh	Myeloid diff MLP	NRP1-CendR mod
COc1ccc(OC)c(NC(=O)C2CC(=O)N(c3ccc(Br)cc3)C2)c1 (stereo not drawn)	-10	-2	2	i	26*
CC[n+]1c(/C=C/Nc2ccccc2)oc2ccc(OC)cc21	-1	9	-9	+	-84
COc1ccc(CN2C(=O)C(CC(=O)NCc3ccco3)CC(C(=O)N3CCOCC3)=C2C)cc1 (stereo not drawn)	5	-10	-9	i	-11
COc1ccccc1/C=C\C(=O)NCC(=O)N/N=C/c1cccc(OC)c1O	3	-6	-1	i	2
COc1ccc(C(C)C)cc1-c1cc(C(=O)NCc2cccc(C(F)(F)F)c2)[nH]n1	-1	.	16	i	21*
Cc1ccc(N(CC(=O)N/N=C/c2cc(C)n(-c3ccccc3)c2C)S(C)(=O)=O)c(C)c1	16	28	5	i	-17
CCCc1c(NC(=O)Nc2ccc(F)cc2)cnn1-c1ccc(Cl)cc1	-2	4	17	+	3
CC(C)n1c(O)c(N=NC(=O)CNC(=O)CCc2ccccc2)c2ccccc21	-2	2	0	i	-4
C[C@H]1CN([C@@H](C)CO)C(=O)c2cc(Br)cnc2O[C@@H]1CN(C)S(=O)(=O)c1ccccc1	1	5	-12	i	-2
Cc1ccc(C(=O)C[n+]2ccc3ccccc3c2)cc1	-1	48	-2	i	-7
Cc1ccc(S(=O)(=O)N(CC(=O)Nc2ccccc2C(=O)O)c2ccc(Cl)cc2)cc1	6	51*	3	i	-7
COc1cccc(Cn2c(NCc3cccnc3)nc3c2c(=O)n(C)c(=O)n3C)c1	-2	-9	-5	+	4
CC(=O)OC[C@@H]1CN(Cc2cccc(C(F)(F)F)c2)C[C@H](n2cnc3c(N4CCOCC4)ncnc32)O1	0	.	16	i	-25
COc1ccc(-n2c(O)c(C=Nc3ccccc3)c3ccccc3c2=O)cc1	-11	-6	0	.	13
CC(C)(C)c1ccc(CNc2ccc([N+](=O)[O-])cn2)cc1	1	-17	-96	i	32*
C[C@@H]1[C@@H](Sc2ccccc2)CC(=O)O[C@@H]1c1ccc(-c2ccccc2)cc1	-5	-8	16	?	5
COc1cc(C2Nc3cccc4cccc(c34)N2)ccc1OC(C)=O	47*	21	12	i	13
C/C(=C\c1ccc2c(c1)OCO2)C1Nc2cccc3cccc(c23)N1	33*	-8	20	i	17*
Cc1ccc(S(=O)(=O)Nc2ccc(C(=O)NC3CC3)cc2)cc1	3	3	-3	i	21
COC(=O)C[C@H]1C[C@H]2c3cc(NC(=O)CC4CC4)ccc3O[C@H]2[C@H](CO)O1	-5	-1	-5	i	2
O=C(Nc1ccc2c(c1)OCO2)c1ccc2nc([C@@H]3O[C@H](CO)[C@H](O)[C@H](O)[C@H]3O)[nH]c2c1	-1	.	-9	i	-3
CCCC1=NN2C(=N)/C(=C\c3cc(C)n(-c4cc(C)cc(C)c4)c3C)C(=O)N=C2S1	37*	-60	24	i	-17
Cc1ccccc1S(=O)(=O)Cc1ccc(C(=O)NCc2cccnc2)o1	0	-9	-7	i	49*
COc1ccccc1NC(=O)c1ccc(CN(c2cc(Cl)ccc2C)S(=O)(=O)c2ccccc2)cc1	1	-10	21	i	5
COc1ccc([C@H]2CC(=O)C=C(c3ccc4cc[nH]c4c3)C2)cc1	24	4	15	i	-12
COc1ccccc1NC(=O)CCSc1nc(C)cc(C)n1	-6	-11	-5	i	6

Bioassay records: PubChem BioAssay, several laboratories
